Results from PubChem BioAssay (Tox21).
“And” between values parts separate entries of the source, which are not always exact repeats. Equal entries are not always repeated. Inconclusive results are not listed. A call without a number means that no potency is given here. The source holds several records for some structures; these can differ, active in one and inactive in another. The source made the active and inactive calls. Unless noted, calls follow the shape of the dose curve; as a rule, active = well fitted curve in the direction sought with a large enough effect in the repeat runs; inconclusive = weak or mixed curves; inactive = no such curve, though single readings can be large; an effect the other way counts as inactive or inconclusive.

Key:
[1] = qHTS assay for small molecule agonists of the p53 signaling pathway (AID 651631; calls by dose curve; also: nearly all actives have a fitted effect of over 15% in size; also: potency is read from the fitted curve at half-maximal effect)
In short: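 HCT-116 cells carrying a beta-lactamase reporter under p53 response elements were dosed with compound for 16 h at 37 °C. LiveBLAzer B/G FRET substrate was then added for 2 h at room temperature, and fluorescence intensity was read to detect pathway agonism.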

[2] = qHTS assay for small molecules that induce genotoxicity in human embryonic kidney cells expressing luciferase-tagged ATAD5 (AID 651632); also: nearly all actives have a fitted effect of over 15% in size; also: potency is read from the fitted curve at half-maximal effect
In short: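 Cells were seeded at 2,000 per well, dosed with compound, and incubated 16 hr at 37C in 5% CO2. Luciferase activity was then quantified after a 30 min room-temperature incubation with Amplite.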

[3] = qHTS assay for small molecule agonists of the p53 signaling pathway - cell viability (AID 651633; calls by dose curve; also: nearly all actives have a fitted effect of over 30% in size; also: potency is read from the fitted curve at half-maximal effect)
In short: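 Viability counter-read: CellTiter-Glo luminescence (30 min, room temperature) in the same p53RE-bla plates. These plates had been exposed to compounds for 16 h at 37 C.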

[4] = qHTS assay for small molecules that induce genotoxicity in human embryonic kidney cells expressing luciferase-tagged ATAD5 - cell viability (AID 651634; calls by dose curve; also: nearly all actives have a fitted effect of over 25% in size; also: potency is read from the fitted curve at half-maximal effect)
In short: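 Cells (HEK293T, luciferase-tagged ATAD5) are seeded at 2,000 per well, dosed with compound or DMSO vehicle, and incubated 15.5 hr at 37C and 5% CO2. CellTiter-Fluor is added for 30 min before fluorescence is measured.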

[5] = qHTS assay to test for compound auto fluorescence at 590 nm (red) in HepG2 cells (AID 720674)
In short: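 Red autofluorescence (Ex/Em 540/590 nm, Rose Bengal sodium equivalents) was measured in HepG2 cells, 2,000 per well in MEM plus 10% FBS, plated overnight at 37 C. Readings were taken 1 hr after adding 23 nL compound or DMSO, at 37 C and 5% CO2.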

[6] = qHTS assay to test for compound auto fluorescence at 535 nm (green) in HepG2 cells (AID 720675)
[7] = qHTS assay to test for compound auto fluorescence at 460 nm (blue) in HEK293 cells (AID 720678); also: potency is read from the fitted curve at half-maximal effect
In short: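 Intrinsic compound fluorescence is recorded in live HEK293 cultures after overnight incubation at 37C, 5% CO2, using excitation 405 nm and emission 460 nm. Values are referenced to triamterene.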

[8] = qHTS assay to test for compound auto fluorescence at 590 nm (red) in HEK293 cells (AID 720679)
In short: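 Red autofluorescence, HEK293 cells: 2,000 cells/well; attach 4-5 hr 37C; add 23 nL cpd or DMSO; incubate o/n 37C 5% CO2; read Ex540/Em590; Rose Bengal sodium reference.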

[9] = qHTS assay to test for compound auto fluorescence at 535 nm (green) in HEK293 cells (AID 720680)
[10] = qHTS assay to test for compound auto fluorescence at 460 nm (blue) in HEK293 cell free culture (AID 720681); also: potency is read from the fitted curve at half-maximal effect
In short: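 Blue fluorescence (Ex 405/Em 460 nm, triamterene-equivalent) was read immediately after pin transfer of compound or DMSO into medium (DMEM, 10% FBS) without cells.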

[11] = qHTS assay to test for compound auto fluorescence at 535 nm (green) in HEK293 cell free culture (AID 720682)
In short: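 Green-label autofluorescence (485 nm excitation, 535 nm emission) measured on compound added to cell-free culture medium (DMEM, 10% FBS). Output is expressed relative to fluorescein.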

[12] = qHTS assay to test for compound auto fluorescence at 590 nm (red) in HEK293 cell free culture (AID 720683)
In short: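 Red-channel autofluorescence of compounds in culture medium (DMEM, 10% FBS), no cells, measured at 540/590 nm. Rose Bengal sodium is the reference fluorophore for equivalence.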

[13] = qHTS assay to test for compound auto fluorescence at 590 nm (red) in HepG2 cell free culture (AID 720684)
In short: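 No cells present: MEM + 10% FBS only. Compound pinned in, red label read (540/590 nm). Activity = fluorescence equivalent to Rose Bengal sodium.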

[14] = qHTS assay to test for compound auto fluorescence at 535 nm (green) in HepG2 cell free culture (AID 720686)
[15] = qHTS assay to test for compound auto fluorescence at 460 nm (blue) in HepG2 cells (AID 720687); also: potency is read from the fitted curve at half-maximal effect
In short: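 Blue-channel autofluorescence (Ex/Em 405/460 nm, triamterene-equivalent) was measured after 1 hr compound exposure at 37 C, 5% CO2. Cells were HepG2, plated overnight at 37 C in MEM plus 10% FBS.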

[16] = target: Glucocorticoid receptor (Homo sapiens) (UniProt P04150); experiment: qHTS assay to identify small molecule agonists of the glucocorticoid receptor (GR) signaling pathway (AID 720691; active = well fitted activation curve with a large enough effect in the signal ratio in the repeat runs, not every such curve was filed as active; the % refers to the signal ratio; also: potency is read from the fitted curve at half-maximal effect); settings: GR-bla HeLa, beta-lactamase reporter ratio, 18 h; activation: at 62.4 µM (top of the series)
Chain of Glucocorticoid receptor (Homo sapiens) (P04150 whole entry, looked up): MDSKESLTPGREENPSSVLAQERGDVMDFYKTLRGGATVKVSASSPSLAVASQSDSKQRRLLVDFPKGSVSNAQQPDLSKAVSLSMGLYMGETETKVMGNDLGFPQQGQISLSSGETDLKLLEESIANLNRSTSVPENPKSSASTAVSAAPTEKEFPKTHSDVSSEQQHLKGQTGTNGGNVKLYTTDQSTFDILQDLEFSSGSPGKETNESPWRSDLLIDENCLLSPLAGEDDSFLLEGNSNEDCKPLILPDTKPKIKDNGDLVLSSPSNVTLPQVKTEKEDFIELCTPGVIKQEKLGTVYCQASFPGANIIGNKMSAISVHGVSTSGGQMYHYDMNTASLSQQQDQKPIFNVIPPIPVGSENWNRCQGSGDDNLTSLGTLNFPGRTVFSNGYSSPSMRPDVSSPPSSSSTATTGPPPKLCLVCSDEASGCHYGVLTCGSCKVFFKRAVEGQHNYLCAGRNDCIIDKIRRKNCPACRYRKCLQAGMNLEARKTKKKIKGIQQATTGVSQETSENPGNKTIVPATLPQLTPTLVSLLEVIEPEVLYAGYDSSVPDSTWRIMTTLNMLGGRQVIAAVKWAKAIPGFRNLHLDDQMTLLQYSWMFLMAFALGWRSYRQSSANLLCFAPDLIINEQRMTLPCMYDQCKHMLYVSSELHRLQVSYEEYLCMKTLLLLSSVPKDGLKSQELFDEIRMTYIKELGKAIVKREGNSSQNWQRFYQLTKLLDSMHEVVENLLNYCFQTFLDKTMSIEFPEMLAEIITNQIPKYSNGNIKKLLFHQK
In short: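 Steps: seed GR-bla HeLa cells, incubate 4 h at 37 C/5% CO2; pin-transfer DMSO-dissolved compounds; incubate 18 h at 37 C; add LiveBLAzer B/G FRET substrate; after 2 h at room temperature, measure fluorescence.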

[17] = target: Glucocorticoid receptor (Homo sapiens) (UniProt P04150); experiment: qHTS assay to identify small molecule antagonists of the glucocorticoid receptor (GR) signaling pathway (AID 720692; active = well fitted inhibition curve with a large enough effect in the signal ratio in the repeat runs, not every such curve was filed as active; the % refers to the signal ratio; also: potency is read from the fitted curve at half-maximal effect)
In short: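 Antagonism was scored as loss of dexamethasone-driven (5 nM final) reporter signal in HeLa cells bearing a glucocorticoid response element–beta-lactamase construct, after 18 h compound exposure at 37 C and 2 h FRET substrate loading.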

[18] = qHTS assay for small molecule disruptors of the mitochondrial membrane potential (AID 720635); also: potency is read from the fitted curve at half-maximal effect
In short: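 Mitochondrial membrane potential tracked with Mito-MPS dye, red aggregates (ex 540/em 590 nm) against green monomers (ex 490/em 535 nm). Compound treatment 1 hr at 37C, dye 30 min in HepG2.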

[19] = qHTS assay for small molecule disruptors of the mitochondrial membrane potential - cell viability (AID 720634; calls by dose curve; also: nearly all actives have a fitted effect of over 20% in size; also: potency is read from the fitted curve at half-maximal effect)
In short: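 Cytotoxicity was measured by ATP quantitation in HepG2 wells that had first been treated with compound for 1 hr and stained with m-MPI dye; CellTiter-Glo incubation was 30 min at room temperature.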

[20] = qHTS assay to test for compound auto fluorescence at 460 nm (blue) in HepG2 cell free culture (AID 720685); also: potency is read from the fitted curve at half-maximal effect
In short: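 Cell-free plates of MEM plus 10% FBS received 23 nL compound or DMSO vehicle; blue-channel (405/460 nm) intensity scored against triamterene as reference fluorophore.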
Tags tell the direction and shape of the fitted curve or compound fluorescence and quenching.

| SMILES | Potency [1] | Potency [2] | Potency [3] | Potency [4] | Potency [5] | Potency [6] | Potency [7] | Potency [8] | outcome [9] | Potency [10] | outcome [11] | Potency [12] | Potency [13] | Potency [14] | Potency [15] | Potency [16] | Potency [17] | Potency [18] | Potency [19] | Potency [20] |
| --- | --- | --- | --- | --- | --- | --- | --- | --- | --- | --- | --- | --- | --- | --- | --- | --- | --- | --- | --- | --- |
| CC(C)(C)c1ccc(C(=O)O)cc1 | inactive | inactive | inactive | inactive | inactive | inactive | inactive | inactive | inactive | inactive | inactive | inactive | inactive | inactive | inactive | inactive | inactive | – | – | – |
| O=C(NOCC1CC1)c1ccc(F)c(F)c1Nc1ccc(I)cc1Cl | 11.9 µM (active) | inactive | 23.7 µM (active) | inactive | inactive | inactive | inactive | – | inactive | inactive | inactive | inactive | inactive | inactive | inactive | – | 10.7 µM (active) | 8.41 µM (active) | – | – |
| O=c1c(-c2ccccc2)c1-c1ccccc1 | 18.8 µM (active) | inactive | 13.3 µM (active) | – | inactive | inactive | inactive | inactive | inactive | inactive | inactive | inactive | inactive | – | inactive | – | 23.9 µM (active) | 23.7 µM (active) | inactive | inactive |
| N=C1C=CC(=C(c2ccc(N)cc2)c2ccc(N)cc2)C=C1 | 68.6 µM (active) | inactive | – | 24.3 µM (active) | inactive | inactive | inactive | inactive | inactive | inactive | inactive | inactive | inactive | inactive | inactive | – | – | 0.0611 µM (active) | – | inactive |
| Cc1cc2c(cc1C(F)(F)F)N(C(=O)Nc1ccc(Oc3cccnc3C)nc1)CC2 | inactive | inactive | inactive | – | inactive | inactive | inactive | inactive | inactive | inactive | – | inactive | inactive | – | inactive | inactive | inactive | 12.4 µM (active) | – | inactive |
| Nc1c2ccccc2nc2ccccc12 | 3.35 µM (active) and 1.91 µM (active) | inactive | inactive | – | inactive | inactive | 11.2 µM [fluorescent] (active) and 31.6 µM [fluorescent] (active) | inactive | inactive | 11.2 µM (active) and 15.8 µM (active) | inactive | inactive | inactive | inactive | 11.2 µM [fluorescent] (active) and 15.8 µM [fluorescent] (active) | – | – | 11.9 µM (active) and 4.27 µM (active) | inactive | 14.1 µM [fluorescent] (active) and 15.8 µM [fluorescent] (active) |
| Oc1c(Cl)cc(Cl)c2cccnc12 | 2.37 µM (active) | 13.3 µM (active) | 2.98 µM (active) | – | inactive | inactive | inactive | inactive | inactive | inactive | – | inactive | inactive | inactive | inactive | – | – | 10.6 µM (active) | inactive | – |
| c1ccc(CSCc2ccccc2)cc1 | inactive | inactive | inactive | – | inactive | inactive | inactive | – | inactive | inactive | inactive | inactive | inactive | inactive | inactive | inactive | – | 43.1 µM (active) | inactive | inactive |
| COc1cccc2c1C(=O)c1c(O)c3c(c(O)c1C2=O)C[C@@](O)(C(=O)CO)C[C@@H]3O[C@H]1C[C@H](N)[C@H](O[C@@H]2CCCCO2)[C@H](C)O1 | 1.88 µM (active) | 2.37 µM (active) | 8.41 µM (active) | – | – | – | inactive | – | inactive | inactive | inactive | – | – | inactive | inactive | 3.01 µM (active) | – | 0.699 µM (active) | inactive | inactive |
| CCCCN1C(=O)[C@@H]([C@H](O)C2CCCCC2)NC(=O)C12CCN(Cc1ccc(Oc3ccc(C(=O)O)cc3)cc1)CC2 | 54.5 µM (active) | inactive | inactive | – | inactive | inactive | inactive | inactive | inactive | inactive | inactive | inactive | inactive | inactive | inactive | – | – | – | inactive | inactive |
| CSc1cnc(C)cn1 | inactive | inactive | inactive | – | inactive | inactive | inactive | inactive | inactive | inactive | – | inactive | inactive | inactive | inactive | inactive | – | inactive | inactive | inactive |
| CCN(CC)CCCC(C)Nc1c2ccc(Cl)cc2nc2ccc(OC)cc12 (stereo unspecified) | 5.96 µM (active) | 29.8 µM (active) | – | inactive | inactive | inactive | 11.2 µM [fluorescent] (active) | inactive | inactive | 17.8 µM (active) | inactive | inactive | inactive | – | 15.8 µM [fluorescent] (active) | – | – | – | – | 15.8 µM [fluorescent] (active) |
| O=C1C=CC(=O)N1 | 49.8 µM (active) | inactive | – | – | inactive | inactive | inactive | inactive | inactive | inactive | inactive | inactive | inactive | inactive | inactive | – | – | 28 µM (active) | 49.8 µM (active) | inactive |
| O=C1Cc2cc(CCN3CCN(c4nsc5ccccc45)CC3)c(Cl)cc2N1 | inactive | inactive | inactive and 23.7 µM (active) | – | inactive | inactive | inactive | inactive | inactive | inactive | inactive | inactive | inactive | inactive | inactive | 21.3 µM (active) | inactive | inactive | inactive | inactive |
